This is a sample that favours compounds with a hit; in the whole collection about 12% have one here.
JMJD2A Tudor – blocks the human JMJD2A Tudor domain | O75164 | AlphaScreen JMJD2A-Tudor / H3K4me3 peptide binding | Potency, µM (highest dose often 114 µM), without a hit: at the top dose activity change, negative = inhibition, most hits filed as inhibitors | 390,000 tested, 4.4% active | AID 504339; also: potency is read from the fitted curve at half-maximal effect; % is scaled to controls: 0 for no effect and ±100 for the full control effect; nearly all actives have a fitted effect of over 50% in size
Target sequence (O75164 whole entry, looked up, the tested form may be a part): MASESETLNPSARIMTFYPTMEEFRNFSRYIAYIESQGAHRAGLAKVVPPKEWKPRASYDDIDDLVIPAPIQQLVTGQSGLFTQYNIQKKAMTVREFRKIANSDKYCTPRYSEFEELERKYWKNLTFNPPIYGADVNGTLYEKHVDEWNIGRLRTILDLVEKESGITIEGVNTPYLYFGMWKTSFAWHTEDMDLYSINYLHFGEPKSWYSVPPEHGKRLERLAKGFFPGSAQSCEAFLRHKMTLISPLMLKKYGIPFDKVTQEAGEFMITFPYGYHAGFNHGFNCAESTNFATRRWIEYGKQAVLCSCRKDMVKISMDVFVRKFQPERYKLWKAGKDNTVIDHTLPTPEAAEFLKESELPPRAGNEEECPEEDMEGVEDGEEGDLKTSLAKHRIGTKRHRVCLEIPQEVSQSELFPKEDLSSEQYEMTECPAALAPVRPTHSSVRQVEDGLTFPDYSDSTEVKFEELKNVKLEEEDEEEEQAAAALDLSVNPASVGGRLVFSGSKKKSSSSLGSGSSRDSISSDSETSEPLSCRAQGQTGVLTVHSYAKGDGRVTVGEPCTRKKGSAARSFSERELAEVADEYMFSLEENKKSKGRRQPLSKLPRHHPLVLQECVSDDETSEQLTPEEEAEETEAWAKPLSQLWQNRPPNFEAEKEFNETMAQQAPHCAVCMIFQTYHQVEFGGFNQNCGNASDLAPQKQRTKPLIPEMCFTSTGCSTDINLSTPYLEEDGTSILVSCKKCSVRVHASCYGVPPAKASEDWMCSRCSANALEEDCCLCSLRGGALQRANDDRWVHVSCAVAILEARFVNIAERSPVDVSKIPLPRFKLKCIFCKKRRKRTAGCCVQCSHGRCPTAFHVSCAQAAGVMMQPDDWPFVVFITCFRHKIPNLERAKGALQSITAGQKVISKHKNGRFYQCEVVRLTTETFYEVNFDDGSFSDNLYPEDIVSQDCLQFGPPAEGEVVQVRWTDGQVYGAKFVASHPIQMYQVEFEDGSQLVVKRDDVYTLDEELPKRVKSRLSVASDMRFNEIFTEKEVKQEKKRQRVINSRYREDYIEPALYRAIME
G9a inh – inhibitors of human histone lysine methyltransferase G9a | Potency, µM (series often up to 102 µM), inactives show top-dose activity, negative = inhibition, usual class: inhibitors | Q96KQ7 | G9a H3K9 monomethylation, AlphaScreen, 2 h | 350,000 tested, 8.8% active; also: potency is read from the fitted curve at half-maximal effect; % is scaled to controls: 0 for no effect and ±100 for the full control effect; nearly all actives have a fitted effect of over 75% in size
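Chemiluminescent proximity detection of H3K9 monomethylation, read after 10 min bead incubation in the dark. Reaction: 20 nM G9a, 500 nM biotin-H3K9 peptide, 20 uM SAM cofactor, 2 h, room temperature, following 15 min enzyme-compound preincubation.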
PLK1 PBD block – inhibitors of human PLK1 polo-box domain binding; P53350; Plk1 PBD binding of FITC phosphopeptide, fluorescence polarization; Potency, µM, for the others: max response, negative = inhibition, actives largely listed as inhibitors; 360,000 tested, 2.8% active; also: potency is read from the fitted curve at half-maximal effect; series mostly up to about 57 µM; % is scaled to controls: 0 for no effect and ±100 for the full control effect; nearly all actives have a fitted effect of over 65% in size
PI5P4K alpha inh – blocks human PI5P4K alpha kinase activity | AID 652105 | PI5P4Kalpha enzyme, ADP-Glo luminescence, 60 min; hits give low values | max response, % | P48426 | 330,000 tested, 1.2% active; active = max response of -50% or lower; inconclusive = between -30% and -50%; inactive = -30% or higher; also: value at the top dose of about 77 µM; % is scaled to controls: 0 for no effect and ±100 for the full control effect
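Compounds were pin-transferred onto PI5P4Kalpha and substrate in HEPES pH 7.4 buffer with EGTA, CHAPS and 5% DMSO. ATP (5 microM final) started the reaction, which ran 60 minutes at room temperature before ADP-Glo detection.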
HP1b binding inh – blocks HP1-beta chromodomain binding to methylated histone tails; Potency, µM (highest dose often 114 µM), inactives show top-dose activity change, negative = inhibition, hits mostly inhibitors; AlphaScreen HP1-beta / biotin-H3K9me3 peptide binding; 390,000 tested, 0.56% active; AID 540317; P83916; also: potency is read from the fitted curve at half-maximal effect; nearly all actives have a fitted effect of over 70% in size
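Compound inhibition of the preformed complex between 50 nM HP1-beta and 50 nM biotinylated H3K9me3 peptide was read by AlphaScreen. Buffer was PBS pH 7.4 with 0.01% Tween-20. Incubations ran 30 min at room temperature, with 10 ug/mL donor/acceptor beads.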
BAZ2B block – blocks human BAZ2B. Q9UIF8. Potency, µM (titrated, usually from 114 µM), without a hit: at the top dose activity change, negative = inhibition, most hits filed as inhibitors. AlphaScreen BAZ2B-H3K14Ac peptide displacement. 360,000 tested, 4.4% active; also: potency is read from the fitted curve at half-maximal effect; % is scaled to controls: 0 for no effect and ±100 for the full control effect; nearly all actives have a fitted effect of over 60% in size
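AlphaScreen displacement: compounds (up to 110uM) incubated 30 min at room temperature with a preformed 50 nM BAZ2B/50 nM biotinylated H3K14Ac peptide complex in PBS pH 7.4 with Tween-20. Donor and acceptor beads at 10 ug/mL final added, 20 min light-protected before reading.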
An asterisk follows results filed as active; ? = inconclusive; . = no result given; ! = not confirmed by another sample; [ ] = remark or other dose. Unless noted, calls follow the shape of the dose curve; as a rule, active = well fitted curve in the direction sought with a large enough effect; inconclusive = small, poorly fitted or top-dose-only effect, or another doubt; inactive = no such curve, though single readings can be large; an effect the other way counts as inactive or inconclusive.

SMILES	JMJD2A Tudor	G9a inh	PLK1 PBD block	PI5P4K alpha inh	HP1b binding inh	BAZ2B block
CC1=NN(c2ccccc2)C(=O)C1/C=C1/C(=O)NC(=O)N(c2cccc(C)c2)C1=O (stereo unspecified)	.	-19%[59 µM]	.	.	.	?
CCCCn1c(=O)c(C=Nc2ccc(Cl)cc2)c(O)n(Cc2ccco2)c1=O	?	32%[59 µM]	4%	-4	69%	3%
O=C(Nc1ccc(Br)cc1C(=O)c1ccccc1Cl)c1ccccc1F	-2%	-7%[59 µM]	.	.	35%	-2%
NCCCC[C@H](NC(=O)[C@H](Cc1ccccc1)NC(=O)[C@H](CCCN=C(N)N)NC(=O)[C@@H](N)Cc1ccc(O)cc1)C(N)=O	.	22%[59 µM]	.	.	.	.
COC(=O)C1=Nc2ccccc2/C1=C\c1c(O)n(-c2cc(OC)ccc2OC)c(=O)[nH]c1=O	-15%[57.1 µM]	?	3.4µM*	-66*	?	79µM*
COC(=O)c1ccc(N2C(=O)CC(N3CCC(O)(c4ccc(Br)cc4)CC3)C2=O)cc1 (stereo unspecified)	-9%	11µM*	0%	-1	49%	4%
CCN1C(=O)NC(=O)/C(=C\c2ccc(N3CCOCC3)cc2OC)C1=O	.	0%	.	.	.	-24%[57.1 µM]
Cc1ccc2c(c1)C1C[N+](C)(CC(=O)c3ccc(Cl)cc3Cl)CCC1N2C(=O)c1ccc(F)cc1 (stereo unspecified)	16µM*	.	?	-18	?	.
CCn1c(N)c(C(=O)NC)sc1=S	56µM*	?	2.7µM*	-59*	-68%	?
COc1ccc(OCCOc2cccc(C=C3C(=O)NC(=O)NC3=O)c2)cc1	.	?	.	.	.	-36%
Cc1cc(/C=C2\C(=O)NC(=O)N(c3ccc(Cl)cc3)C2=O)c(C)n1C	-6%	.	-9%	2	58%	-6%
CC1=CCCC2C1(C)CCC(C)C2(C)CC/C(C)=C/C[n+]1cn(C)c2c(N)ncnc21 (stereo unspecified)	.	-17%[2.33 µM]	.	.	.	.
O=c1[nH]c(=S)[nH]c(O)c1N=Nc1cc2c(cc1[N+](=O)[O-])OCO2	-12%[57.1 µM]	50µM*	-14%	-12	-26%	-31%
CCCCC(=O)N/N=C/c1c(O)n(-c2cccc3ccccc23)c(=O)[nH]c1=O	79µM*	20%	0%	-1	44%	79µM*
COc1ccc(CCNCc2ccc(Br)cc2)cc1OC	20µM*	-17%	4%	0	?	50µM*
NP(=O)(Oc1ccccc1)c1ccccc1 (stereo unspecified)	-20%	.	-1%	0	17%	.
Cc1ccc(CSCCNS(=O)(=O)c2ccc([N+](=O)[O-])cc2)cc1	?	?	2%	8	-7%	?
CCC(c1nnnn1C1CCCC1)N1CCC2(CC1)C(=O)NCN2c1ccccc1 (stereo unspecified)	.	.	-17%	-3	.	.
C[N+]1([O-])[C@@H]2CC(OC(=O)[C@H](CO)c3ccccc3)C[C@H]1[C@@H]1O[C@@H]12 (stereo partly specified)	-3%	?	2%	-59*	42%	-5%
Cc1cc(/C=C2\C(=O)NC(=O)N(C)C2=O)c(C)n1-c1ccc2c(c1)OCO2	-32%	-50%	-19%	?	19%	?
CCC(C)C(=O)OC1C(O)C2C(CN3CC(C)CCC3[C@]2(C)O)C2C[C@]34O[C@@]5(O)C(OC(=O)C(C)(O)C(C)O)CCC3(C)C5C(OC(C)=O)C(OC(C)=O)C4[C@@]21O (stereo partly specified)	.	5%[2.33 µM]	.	.	.	.
Cc1ccc(OCC(=O)N2CCN(CCc3ccncc3)CC2)cc1	-13%	-23%[59 µM]	.	.	24%	-6%
C=CCn1c(O)c(/C=C2/C=c3ccccc3=N2)c(=O)[nH]c1=S	-4%	.	?	-20	24%	-9%
CC(C)(C)NC(=S)N1Cc2ccccc2-n2nncc2C1	.	.	-13%	-2	.	.
CCOC(=O)c1cccc(NC(=O)c2c(O)[nH]c(=O)[nH]c2=O)c1	?	.	-3%	3	?	.
SMILES	JMJD2A Tudor	G9a inh	PLK1 PBD block	PI5P4K alpha inh	HP1b binding inh	BAZ2B block
Brc1nc(-c2ccccc2)nc(-c2ccccc2)c1Br	13%	.	2%	1	57%	.
COC(=O)C1=C(N)Oc2cc(C)oc(=O)c2C12C(=O)Nc1ccccc12 (stereo unspecified)	?	15%	24µM*	-26	24%	.
COc1ccc(/C=C/C(=O)NC(=S)N2C[C@H]3C[C@H](C2)c2cccc(=O)n2C3)cc1OC	-20%	35µM*	-11%	3	22%	-31%
C[C@@H]1NCCc2cc(O)c(O)cc21	20µM*	1.8µM*	-4%	-3	?	-4%
COc1cc(C=C2C(=O)NC(=O)NC2=O)ccc1O	-9%	-11%[12.7 µM]	21µM*	-29	38%	-8%
N[C@@H](Cn1cc(I)c(=O)[nH]c1=O)C(=O)O	.	35µM*	.	.	.	.
FC(F)(F)c1ccc2c(c1)N(CCCN1CCN(CCCl)CC1)c1ccccc1S2	16µM*	10µM*	-6%	-10	-16%	40µM*
Clc1ccc(N2CC3CCC(C2)N3)nn1	.	24µM*	.	.	.	.
COc1cccc(CNC(=O)c2cccc(S(=O)(=O)N3CCN(C)CC3)c2)c1	-10%	40µM*	-6%	3	-1%	-9%
NC(=O)CN1CC(O)CC1=O (stereo unspecified)	.	1%[59 µM]	.	.	.	.
O=C1NC(=O)C(CCc2ccncc2)(CCc2ccncc2)C(=O)N1CCc1ccc(F)cc1	-27%	-24%	-1%	5	19%	5%
CCN(CC)P(=O)(Nc1ccc(Br)cc1)c1c(C)nn(CCC#N)c1NC(=O)c1ccc(Cl)cc1 (stereo unspecified)	-8%	-1%[12.7 µM]	-9%	-8	15%	20%
CCOP(=S)(OCC)Oc1nc(Cl)c(Cl)cc1Cl	77%	-3%[0.501 µM]	30µM*	-16	93%	108%
CCN(CC)C(=O)c1ccc(N(Cc2ccccc2)S(C)(=O)=O)cc1	-4%	.	-6%	0	25%	0%
CCOC(=O)c1sc(=NC(=O)c2ccc(C)c(C)c2)n(C)c1C	20µM*	11%[59 µM]	27µM*	-26	-10%	-5%
Brc1ccccc1CNCCc1ccc2c(c1)OCO2	3.2µM*	.	-9%	-3	?	?
COc1ccc(N2C(=O)NC(=O)/C(=C/c3ccc4c(c3)Cc3ccccc3-4)C2=O)cc1	.	3.5µM*	.	.	.	35µM*
CCC(C)n1c(O)c(/C=N/Nc2ccccc2)c(=O)[nH]c1=S (stereo unspecified)	?	1.1µM*	-10%	1	6%	?
S=P(c1ccccc1)(c1ccccc1)c1c[n+](Cc2ccccc2)c2ccccn12	-16%	.	.	.	.	.

Screens as filed in PubChem BioAssay.
